D2 ag-1: Beta-Arrestin HTS for Positive Allosteric Modulators of the Human D2 Dopamine Receptor: Agonists; actives 0.084% (n = 360,000); DiscoveRx PathHunter D2 beta-arrestin, luminescence, 90 min; 100% = 57 uM dopamine signal; D(2) dopamine receptor (Homo sapiens), P14416; activation, % (concentration not given with the values); in the data active means activation above about 40%
Target sequence (P14416 whole entry, looked up): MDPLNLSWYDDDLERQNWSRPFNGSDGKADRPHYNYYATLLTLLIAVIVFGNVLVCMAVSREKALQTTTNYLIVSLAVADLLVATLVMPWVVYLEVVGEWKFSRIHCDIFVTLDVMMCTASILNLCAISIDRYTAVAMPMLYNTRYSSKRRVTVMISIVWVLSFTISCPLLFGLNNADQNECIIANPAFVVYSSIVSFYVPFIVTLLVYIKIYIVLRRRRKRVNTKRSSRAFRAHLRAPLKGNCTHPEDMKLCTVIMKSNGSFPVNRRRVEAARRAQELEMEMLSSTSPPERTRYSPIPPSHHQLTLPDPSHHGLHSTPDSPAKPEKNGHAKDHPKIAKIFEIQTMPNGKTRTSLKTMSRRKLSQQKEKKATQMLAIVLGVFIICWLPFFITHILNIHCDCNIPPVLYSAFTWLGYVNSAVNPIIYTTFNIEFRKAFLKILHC
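Agonist mode: compounds alone added to overnight-plated D2 PathHunter cells for 90 min at 37 C, with 57 uM final dopamine (EC100) defining full response. Beta-arrestin recruitment detected by chemiluminescent reagent, read after 1 h at ambient temperature.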
D2 ag-2: HTS Assay for Allosteric Agonists of the Human D2 Dopamine Receptor: Primary Screen for Agonists; D(2) dopamine receptor (Homo sapiens), P14416; actives 0.53% (n = 340,000); activation, % at 2 µM; HEK293 T-REx D2 cells, calcium flux agonist mode;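 active means activation over 3 SD above normal in the single-dose calcium agonist read, cut at about 30% in these data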; further: 0% is about no effect
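Agonism scored from kinetic calcium signal (1 read/sec, 180 s) following compound pin transfer, after a 10 s baseline. Cells: HEK293 Trex line expressing inducible D2 receptor coupled to calcium, dye-loaded after overnight culture at 30 C.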
D2 antagonist: HTS Assay for Allosteric Antagonists of the Human D2 Dopamine Receptor: Primary Screen for Antagonists; D(2) dopamine receptor (Homo sapiens), P14416; HEK293 TREx D2 cells, calcium flux, dopamine EC80; inhibition, % at 10 µM; actives 2% (n = 340,000); in the data active means inhibition above about 30%; inactive means below that, where a call was filed; further: 0% is about no effect
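HEK293 T-REx D2 cells, tet-induced, calcium dye no-wash. Cpd pintool add, 180 s kinetic, then EC80 DA, 180 s kinetic. Ca flux read.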
D2 PAM-1: HTS Assay for Positive Allosteric Modulators of the Human D2 Dopamine Receptor: Primary Screen for Potentiators; potentiation, % at 10 µM; actives 0.34% (n = 340,000); HEK293 T-REx D2, calcium flux, EC20 dopamine potentiation; D(2) dopamine receptor (Homo sapiens), P14416;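 active means potentiation over 3 SD above the plate norm, cut at about 30% in these data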; further: 0% is about no effect
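Primary screen. Calcium kinetics in induced HEK293 T-REx D2 cells: compound pre-addition 180 s, EC20 dopamine, 180 s more.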
D2 PAM-2: Beta-Arrestin HTS for Positive Allosteric Modulators of the Human D2 Dopamine Receptor: Potentiators. D(2) dopamine receptor (Homo sapiens), P14416. DiscoveRx D2 beta-arrestin cells, luminescence, 90 min; 100% = 57 uM dopamine signal. potentiation, % (test concentration not listed). actives 0.23% (n = 360,000); in the data active means potentiation above about 50%
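PathHunter beta-arrestin assay in DiscoveRx D2 cells. Compounds were added with an EC20 of dopamine (50 nM final) for 90 min at 37 deg C. Luminescence was read 1 h after detection reagent, with 57 uM dopamine as the EC100 control.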
An asterisk follows results filed as active; ? = inconclusive; . = no result shown. Rows were chosen to be rich in hits. Some 2.4% of all compounds tested hit in one or more screens of this group.

SMILES	D2 ag-1	D2 ag-2	D2 antagonist	D2 PAM-1	D2 PAM-2
CC(Oc1ccccc1)C(=O)Nc1c(C(=O)Nc2cccc(F)c2)oc2ccccc12 (stereo not drawn)	.	0	.	14	.
O=C(Nc1cccc(C(F)(F)F)c1)C1CCN(S(=O)(=O)c2ccc(N3CCCC3=O)cc2)CC1	5	-1	64*	-23	-30
CCN(C(=O)Cc1c(C(=O)O)[nH]c2ccccc12)c1ccc(OC)cc1	2	2	53*	-3	7
O=C(Nc1ccc2nc3n(c(=O)c2c1)CCCCC3)C(=O)N1CCN(c2ccc(F)cc2)CC1	1	-1	34*	-4	-10
CN(CCCCN1CCOCC1)Cc1nc(-c2ccc3c(c2)OCO3)no1	-1	0	2	-3	-12
COc1ccc(NC(=O)N2CCC(C(=O)c3ccc(F)cc3)CC2)cc1	1	0	-15	8	-15
O=C(O)c1cc(NS(=O)(=O)c2ccc3ccccc3c2)ccc1O	-3	0	11	7	-22
Cc1ccc(-c2nc(NCc3ccco3)c3ccccc3n2)cc1	-15	0	-3	-5	-18
COc1ccc(/C=C/C(=O)OCC(=O)Nc2ccc3c(c2)OCO3)cc1	0	0	10	11	-1
CCCOC(=O)c1cccc(NC(=O)COc2ccc([N+](=O)[O-])cc2)c1	-3	-1	33*	-22	-20
CCOc1ccc(OCCOCCN2CCc3ccccc3C2)cc1	0	13	68*	-20	-45
Cc1sc2c(c1C)c(=O)n(-c1ccc(Cl)cc1)c(=O)n2Cc1cc(=O)n2cc(Br)ccc2n1	.	-1	.	3	.
N#CC1=C(N)OC2=C(CC/C2=C\c2ccc(F)cc2)C1c1ccc(F)cc1 (stereo not drawn)	.	40*	37*	-5	.
CCOC(=O)c1ccccc1NC(=O)Cn1c(=O)n(Cc2nc(C)no2)c(=O)c2ccccc21	.	0	.	0	.
CC1=C(C(=O)N2CCN(c3ccc(Cl)cc3)CC2)C2(CCC(C)CC2)OC1=O (stereo not drawn)	.	0	.	7	.
Cc1ccc(NC(=O)CSc2nc3[nH]c(=O)cc(O)c3s2)c(Br)c1	-3	-1	59*	24	0
O=C(c1ccccc1)N1CCN(Cc2ccc3c(c2)OCO3)CC1	0	16	8	-32	-25
CCCC/C=C1/CCC(CN(C)C)C1=O (stereo not drawn)	0	.	.	.	-13
CCC(C)Sc1nc2c(c(=O)[nH]c(=O)n2C)n1CCc1ccccc1 (stereo not drawn)	2	1	-28	17	-11
Cc1ccc2nc(NCc3ccccc3)c3nnnn3c2c1	.	-1	.	0	.
CCCNC(=O)c1onc(CSc2ccc(F)cc2)c1C(=O)NCCOC	-3	0	-3	1	-12
Cc1ccc(Cl)cc1NC(=O)Nc1nnc(N2CCCC(C)C2)s1 (stereo not drawn)	.	-1	.	.	.
N/C(=N\OC(=O)c1cccc(Cl)c1)c1cccnc1	?	0	19	2	138*
Cn1c(CCC(N)=O)nnc1SCC(=O)Nc1ccccc1C(=O)NC1CC1	4	1	31*	-7	-6
Cc1ccc(C(=O)N/N=C\c2cc3c(cc2Br)OCO3)s1	-3	-1	66*	-31	-10
SMILES	D2 ag-1	D2 ag-2	D2 antagonist	D2 PAM-1	D2 PAM-2
Oc1ccc(Nc2nc(-c3ccc4ccccc4c3)cs2)cc1	.	1	3	-1	.
CCOc1ccccc1N1CCN(Cc2ccc(OC)c(OC)c2)CC1	-1	-2	94*	-27	1
Cc1ccc(/C=N/NC(=O)CSc2nnc(-c3ccc(Cl)cc3)n2-c2ccccc2)o1	?	-1	-19	-1	88*
COc1ccccc1NS(=O)(=O)c1cccc(C(=O)NCC(c2ccco2)N2CCCC2)c1 (stereo not drawn)	1	1	63*	-27	-23
Cc1cccc(-n2nnc(-c3nc(-c4cccs4)no3)c2N)c1C	.	1	.	3	.
CCN1CCc2c(sc(N)c2C#N)C1	43*	0	4	.	?
Cc1cccn2c(=O)nc(SCC(=O)N3CCCCCC3)nc12	1	0	31*	-9	-19
O=C(Nc1ccccc1-c1ccccc1)NC1CC2CCCC(C1)N2Cc1ccc(F)cc1 (stereo not drawn)	-1	0	52*	-25	-25
Cc1cccc(Nc2cc(=O)n(C)c(=O)n2C)c1	0	.	.	.	-5
CC(C)(C)OC(=O)N1CCNc2ccccc2C1	-4	1	31*	-4	-36
O=C(c1cc(-c2ccc(F)cc2)on1)N1CCCCCC1	-6	-2	10	34*	-4
Cc1cc(-c2ccc(C)c(S(=O)(=O)N3CCN(c4ccccn4)CC3)c2)on1	6	0	-10	10	-6
CC1CCCCN1C(=O)c1ccccc1NC(=O)c1ccco1 (stereo not drawn)	-1	-2	12	31*	-16
Fc1ccc(CSc2ncnc3c2oc2ccccc23)cc1	4	2	4	2	0
CSc1nnc2c3c4c(sc3nc(-n3nc(C)cc3C)n12)COC(C)(C)C4	0	0	48*	19	1
CN(Cc1ccccc1)C(=O)c1ccc(NC(=O)c2ccccc2)cc1	-2	0	-17	37*	-11
CCc1cccc(CC)c1NC(=O)CN(C)S(=O)(=O)c1ccc2c(c1)n(C)c(=O)c(=O)n2C	.	-1	.	0	.
CC(C)C(NC(=O)c1ccccc1)C(=O)NCc1ccccn1 (stereo not drawn)	0	1	61*	-10	2
COc1ccc(OC)c(NC(=O)NCCN2CCN(c3ccccc3)CC2)c1	1	0	-5	16	-17
Cc1cccc2c3c([nH]c12)CCN(C)C3	-4	2	66*	-28	-24
COc1ccccc1NC(=O)N1CCCC1C(=O)Nc1nnc(C(C)C)s1 (stereo not drawn)	-4	-1	15	7	1
O=C(NNC1=Nc2cccc3cccc1c23)c1ccc(Br)cc1	0	5	83*	-23	-18
Cc1ccc(-c2nc3c(c(=O)c4ccccc4n3C)c(=O)n2Cc2ccco2)cc1	4	4	36*	12	8

Assay outcomes deposited in PubChem BioAssay by National Center for Advancing Translational Sciences (NCATS).
